Measurements from PubChem BioAssay AID540353 (National Center for Advancing Translational Sciences (NCATS), 2011).
The other results are listed elsewhere or left out. Results filed as inconclusive are left out. Calls of active or inactive are those of the source. Calls follow the shape of the dose curve; as a rule, active = well fitted inhibition curve with a large enough effect; inconclusive = small, poorly fitted or top-dose-only effect; inactive = no such curve, though single readings can be large or run the other way.

Assay: qHTS for Inhibitos of Bacillus subtilis Sfp phosphopantetheinyl transferase (PPTase): Chemistry Optimization Followup in B. Subtilis HM489
Conditions: B. subtilis HM489 (acpS-) growth, BacTiter-Glo, 5 h; series mostly up to 114 µM
Source text: Phosphopantetheinyl transfer is a process essential to cellular viability and maintenance. Cellular permeable and stable compounds acting as PPTase inhibitors are anticipated to be antimicrobial agents in organisms with complimenting genotypes. […] This experiment evaluated a series of test compounds for antimicrobial activity with B. subtilis HM489 (genotype: acpS- and sfp+), a strain that contains a targeted lesion in the acpS locus and thus requires a functional Sfp gene product for viability. [Mootz HD, 2001] This strain is expected to be sensitized to cell-permeable Sfp inhibitors. NIH Chemical Genomics Center [NCGC] NIH Molecular Libraries Probe Centers Network [MLPCN] MLPCN Grant: MH083266-01 Assay Submitter (PI): Michael Burkart, University of California, San Diego
Innoculum preparation. Bacillus subtilis HM489 is maintained on lysogeny broth (LB) solidified by the addition of 1.5% w/v agar. Single colonies were used to LB medium (2 mL) and shaken overnight at 30 masculineC. In the morning, this culture (100 uL) was used to seed a fresh LB medium (10 mL) and was shaken at 30 masculineC until the culture OD600 reached 0.5. This culture was diluted 1:100 in fresh LB medium to provide the inoculum below. Bacterial susceptibility. LB medium (2 uL) is dispensed into wells of a sterile white 1536-well plate. Test compounds (23 nL) prepared as serial dilutions in DMSO are added to the plate by pintool transfer. Innoculum (2 uL) is added; the plates are covered with a vented Kalypsys assay lid and incubated at 30 masculineC. After 5 hrs, Bac-Titer Glo (4 uL; Promega Corp, Madison, WI) is added to the plates. They are incubated 10 minutes at room temperature and then the luminescence detected in a ViewLux multimodal plate reader.

**Q.** For `COc1cccc(NC(=S)N2CCN(c3ccccc3C(F)(F)F)CC2)n1`, which Potency is on record?
**A.** 23.5 µM (active)

**Q.** For `Cc1cc(C)nc(NC(=S)N2CCN(c3ccc(Cl)cc3C(F)(F)F)CC2)c1`, which Potency is on record?
**A.** 10.5 µM (active)

**Q.** With `COc1cccc(NC(=S)N2CCN(c3ccc(Cl)cc3Cl)CC2)n1` as the compound, how does the Potency read?
**A.** inactive

**Q.** Which Potency does the source give for `Cc1ccc(N2CCN(C(=S)Nc3cc(C)ccn3)CC2)cc1` here?
**A.** 33.2 µM (active)

**Q.** With `Cc1cc(C)nc(NC(=S)N2CCN(c3cccc(C(F)(F)F)c3)CC2)c1` as the compound, how does the Potency read?
**A.** 33.2 µM (active)

**Q.** For `COc1ccnc(NC(=S)N2CCN(c3ncc(C(F)(F)F)cc3Cl)CC2)c1`, which Potency is on record?
**A.** 11.8 µM (active)

**Q.** Which Potency does the source give for `FC(F)(F)c1cccc(N2CCN(C(=S)Nc3ccncc3)CC2)c1` here?
**A.** 59.1 µM (active)

**Q.** For `Cc1cc(C)nc(NC(=S)N2CCN(c3ccc(Cl)cc3F)CC2)c1`, which Potency is on record?
**A.** 23.5 µM (active)

**Q.** With `Cc1cc(C)nc(NC(=S)N2CCN(c3ccc4nonc4c3)CC2)c1` as the compound, how does the Potency read?
**A.** inactive
